Laboratory results published in PubChem BioAssay (NCI).
About 79,000 compounds went through this panel and 15% of them were active in at least one assay; those are over-represented in the sample as a whole. Unmarked numbers belong to inactive results. Active and inactive are the calls of the source. No stated cut-off is given here; in the data, active means growth inhibition above about 70%; inactive means the rest.

Experiment: NCI Yeast Anticancer Drug Screen. Data for the rad14 strain (AID 159);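 further: 0% = growth of vehicle-treated control cultures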
Conditions: S. cerevisiae rad14 strain growth inhibition, active compounds read high
Procedure: Growth inhibition of yeast strains with defined genetic alterations is measured as a screen for potential anti-cancer activity. Selected strains with alterations in DNA damage repair or cell cycle control were exposed to compounds and growth inhibition was measured relative to vehicle treated controls. The strain used in this assay is rad14

Compound | growth inhibition (at 1.2 µM) [%] | growth inhibition (at 3.7 µM) [%] | growth inhibition (at 11.0 µM) [%] | growth inhibition (at 33.0 µM) | growth inhibition (at 100.0 µM)
Cc1nc2c(Br)cc(Br)cc2c(=O)n1-c1ccccc1NC1OCC(O)C(O)C1O (stereo not given) | 2 | 4 | 16 | 39% | 94% (active)
Cc1cc(-c2cc(C)c(O)c(C(C)(C)C)c2)cc(C(C)(C)C)c1O | -16 | -10 | -23 | 25% | 72% (active)
Brc1ccccc1-c1ncc(-c2ccccc2)o1 | -43 | -36 | -16 | 55% | 80% (active)
COc1ccc(C2C3=C(COC3=O)OC(C)(C)Oc3cc4c(cc32)OCO4)cc1OC (stereo not given) | 11 | 5 | 5 | 30% | 91% (active)
CCCCC/C(=C(\C#N)C(=O)OCC)c1ccccc1 | -1 | -2 | 1 | 8% | 5%
O=C(NNc1ccccc1)C(O)C(O)C(O)C(O)C(O)CO (stereo not given) | 0 | -1 | 8 | 20% | 59%
CCCCCCCCCCCCCCCCOP(=O)(O)OCC(N)C(=O)O (stereo not given) | 4 | -4 | 59 | 98% (active) | 97% (active)
C=C1CCC(O)C/C1=C/C=C1\CCCC2(C)C1CCC2C(C)CCCC(C)C (stereo not given) | -14 | -27 | -23 | -23% | 38%
